Source: PubChem BioAssay (NCI)
Compounds without any hit were thinned out: in the full panel of roughly 79,000, 15% have a hit. Active and inactive are the calls of the source. Rule as the data show it: active = growth inhibition above about 70%; inactive = the rest.

How the values were obtained:
[1] = NCI Yeast Anticancer Drug Screen. Data for the rad50 strain (AID 155);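 also: 0% = growth of vehicle-only cultures of the same strain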; conditions: S. cerevisiae rad50 strain growth inhibition; at 50.0 µM; hits give high values
In short: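 Growth of the mutant yeast was measured after compound exposure and referenced to vehicle-treated cultures.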

[2] = NCI Yeast Anticancer Drug Screen. Data for the mec2-1 strain (AID 157); conditions: S. cerevisiae mec2-1 strain, at 50.0 µM, hits give high values
In short: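 Vehicle-treated cultures served as reference for growth inhibition of compound-exposed mec2-1 yeast.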

[3] = NCI Yeast Anticancer Drug Screen. Data for the sgs1 mgt1 strain (AID 161);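 also: 0% = growth of cultures given vehicle only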; conditions: S. cerevisiae sgs1 mgt1 strain, at 50.0 µM, hits give high values
In short: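 Mutant yeast exposed to compound; growth scored against vehicle-only wells.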

[4] = NCI Yeast Anticancer Drug Screen. Data for the cln2 rad14 strain (AID 165);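 also: 0% = growth equal to vehicle treated cultures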; conditions: S. cerevisiae cln2 rad14 strain, at 50.0 µM, hits give high values
In short: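 Each compound was tested on cln2 rad14 yeast. Inhibition of growth was calculated against vehicle-exposed controls.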

[5] = NCI Yeast Anticancer Drug Screen. Data for the bub3 strain (AID 167); conditions: S. cerevisiae bub3 mutant strain, at 50.0 µM, hits give high values
In short: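 Whole-cell yeast assay. The mutant strain was incubated with compounds, and growth inhibition was determined by comparison with vehicle-treated cells.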

[6] = NCI Yeast Anticancer Drug Screen. Data for the mlh1 rad18 strain (AID 175); conditions: S. cerevisiae mlh1 rad18 strain growth inhibition; at 50.0 µM; hits give high values
In short: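 Vehicle-treated cultures served as the reference for growth inhibition in a yeast strain carrying DNA damage repair alterations exposed to each compound.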

Measured: growth inhibition

CN(C)c1ccc(N=Nc2cccc3ccoc23)cc1
inactive: [1] 11.6% | [2] -23.6% | [3] 9.9% | [4] -28.3% | [5] 14.9% | [6] 14%

CCc1nc(N)nc(N)c1-c1ccc(NC(C)c2ccccc2)c([N+](=O)[O-])c1 (stereo unspecified)
inactive: [1] 13.6% | [2] -8.4% | [3] 14.5% | [4] -1.1% | [5] 9.1% | [6] -7.6%

O=c1nc(Oc2ccccc2)nc2ncccn12
inactive: [1] 47% | [2] 26.1% | [3] 40.5% | [4] 20.2% | [5] 50.6% | [6] 65%

COC(=O)c1c(C(=O)c2ccccc2)nn2c(-c3ccccc3)c(-c3ccccc3)c(-c3ccccc3)c(-c3ccccc3)c12
inactive: [1] 10.3% | [2] -1.6% | [3] -23.6% | [4] 7.05% | [5] -1.1% | [6] 0.1%

O1[SiH]2[SiH]3O[SiH]3[SiH]3O[SiH]3[SiH]12 (stereo unspecified)
inactive: [1] -16.8% | [2] -11.7% | [3] -8.2% | [4] -16.6% | [5] -4.35% | [6] -26.6%

O=C(O)CCC(=O)c1ccc2c3c(cccc13)CC2
inactive: [1] 22.6% | [2] 0.9% | [3] 15.2% | [4] 46% | [5] 21.5% | [6] 36%

CCCC(=O)C(C)(C)C
inactive: [1] 18.2% | [2] -12.4% | [3] -35% | [4] -41.5% | [5] -22.1% | [6] 6.75%

FC(F)Cc1ccccc1
inactive: [1] 3.55% | [2] -0.75% | [3] 11.1% | [4] -7.15% | [5] -1.5% | [6] -6.6%

Cc1cc(C(O)CCCc2ccccc2)cc(C)c1O (stereo unspecified)
inactive: [1] 37.6% | [2] 6.4% | [3] 3.7% | [4] 34.4% | [5] 42% | [6] 5.1%

CC(=O)Nc1ccc2oc(=O)[nH]c(=O)c2c1
inactive: [1] 10.8% | [2] -15.1% | [3] 6.3% | [4] 9.9% | [5] -18.6% | [6] -0.55%

O=C(NCCCCCCNC(=O)C1CCCNC1)C1CCCNC1 (stereo unspecified)
inactive: [1] 19.1% | [2] -11.7% | [3] 13.8% | [4] 15.8% | [5] 15.4% | [6] 12.8%

Cc1cc(Cl)ccc1N=NC(=O)NNc1ccc(Cl)cc1C
inactive: [1] 35.2% | [2] -15.2% | [3] -7.05% | [4] -21.9% | [5] -7.2% | [6] -19.5%

CCc1nnnn1-c1ccc(Br)cc1
inactive: [1] 8.8% | [2] 38.5% | [3] 13.7% | [4] 9.8% | [5] 40.2% | [6] 18.5%

COc1ccccc1NC(=O)Cc1nc(=O)[nH]c(=O)[nH]1
inactive: [1] -13.3% | [2] -37.7% | [3] 3.5% | [4] -0.35% | [5] -4.95% | [6] -9.55%

COc1ccc(/C(N)=N/OCc2ccc(C#N)cc2)cc1
inactive: [1] -13.5% | [2] -21.4% | [3] -3.2% | [4] 10.3% | [5] 20.7% | [6] -25.8%

Cc1ncc(C(=O)O)c(CO)c1N
inactive: [1] 7.45% | [2] -15.9% | [3] -14.8% | [4] 13.3% | [5] -18.4% | [6] 4.8%

NCCNc1ncnc2ccccc12
inactive: [1] -13.1% | [2] 16.1% | [3] -1.75% | [4] -11.6% | [5] -1.35% | [6] -5.2%

COc1ccc(S(=O)(=O)N/N=C/C(=O)OCOC(=O)C(C)(C)C)cc1
inactive: [1] 1.55% | [2] -11.8% | [3] -5.1% | [4] 8.55% | [5] -25.9% | [6] 19.1%

CC(=O)N(c1ccccn1)c1ccccn1
inactive: [1] -15.3% | [2] -10.2% | [3] -19.9% | [4] -54.5% | [5] 0.5% | [6] -31.2%

COc1cc(C(=O)Oc2c(C(C)=O)sc3c2c(=O)n(-c2ccccc2)c(=S)n3-c2ccccc2)cc(OC)c1OC
inactive: [1] 19.7% | [2] -5.8% | [3] 8.45% | [4] -13.7% | [5] 17.9% | [6] 22.5%

CC(=O)OCC(=O)[C@@]1(O)CC[C@H]2[C@@H]3CCC4=CC(=O)CC[C@]4(C)[C@H]3[C@@H](O)C[C@@]21C
inactive: [1] -20.6% | [2] -17.4% | [3] -3.2% | [4] -20.3% | [5] -23.1% | [6] -38.5%

CC(=O)C(C)(C)OC(=O)COc1ccc(Cl)cc1
inactive: [1] -39% | [2] -2.75% | [3] -9.45% | [4] 43.4% | [5] 32.3% | [6] -24.6%

Cc1nc(-n2nc(-c3ccccc3)cc2-c2ccccc2)sc1C(/C=C/c1ccc([N+](=O)[O-])cc1)=N/NC(=O)c1ccncc1
inactive: [1] 47.4% | [2] 36.7% | [3] 17.9% | [4] -24.7% | [5] 46.1% | [6] 58.5%

OC(Cc1cccnc1)(c1ccccc1)c1ccccc1
inactive: [1] -0.3% | [2] -40.4% | [3] -16.7% | [4] -21.5% | [5] -13.9% | [6] -0.4%

COc1cnnc2ccccc12
inactive: [1] 12.8% | [2] 3.2% | [3] 4.6% | [4] -2.35% | [5] -0.9% | [6] 14.3%

S=C1SCCCN1c1ccccc1
inactive: [1] -6.35% | [2] -4.05% | [3] -4.9% | [4] -14.5% | [5] -9.6% | [6] -20%

CCOC(=O)C(CCN(C)C)C(=O)OCC
inactive: [1] 5.75% | [2] -10.2% | [3] 2.8% | [4] 1.1% | [5] -23.1% | [6] 14.2%

O=C(CO)CC(=O)CCC(=O)Nc1cccc([N+](=O)[O-])c1
inactive: [1] -4.7% | [2] 21.5% | [3] 0% | [4] 42.8% | [5] -12.3% | [6] -4.35%

Cc1ccc2c(c1)nc1n2C(c2c(F)cccc2F)SC1 (stereo unspecified)
inactive: [1] 0.15% | [2] -6.45% | [3] 26.9% | [4] 13.4% | [5] 29.3% | [6] -3.7%

NC(=O)CN1CC(C2=C(O)CN(CC(N)=O)C2=O)=CC1=O
inactive: [1] -23.9% | [2] -8.6% | [3] -10.1% | [4] -43.5% | [5] -6.35% | [6] -9.2%

O=S(=O)(O)C(O)c1ccccc1 (stereo unspecified)
inactive: [1] 1.25% | [2] -2.85% | [3] -8.85% | [4] -10.9% | [5] -15.1% | [6] -6.2%

CC(NC(=O)N=Nc1ccccc1)C(=O)O (stereo unspecified)
inactive: [1] -3.05% | [2] -8.95% | [3] -9.6% | [4] -39% | [5] -11.1% | [6] 6.2%

CC1=C(C(=O)Nc2ccc([N+](=O)[O-])cc2)C(c2ccco2)C(C(=O)Nc2ccc([N+](=O)[O-])cc2)=C(C)N1
inactive: [1] 30.2% | [2] 35.5% | [3] 34.4% | [4] 38.2% | [5] 43.5% | [6] 14.9%

O=C1NC(Cc2c[nH]c3ccccc23)C(=O)N2CCCC12 (stereo unspecified)
inactive: [1] -4.85% | [2] 1% | [3] -7% | [4] -6.5% | [5] -6.3% | [6] 8.85%

Cc1cc(C)c(S(=O)(=O)c2cccs2)c(C)c1
inactive: [1] -7% | [2] -10.2% | [3] -8.25% | [4] -6.45% | [5] 5.25% | [6] -2.8%

CCOc1ccccc1C(=O)Nc1cc(Cl)ccc1Cl
inactive: [1] 6.8% | [2] -18.1% | [3] -7.45% | [4] -4.8% | [5] -15.1% | [6] 2.85%

COc1cccc(/C=C/S(=O)(=O)Cc2ccccc2)c1OC
inactive: [1] 9.7% | [2] 4.85% | [3] 4.85% | [4] 23.4% | [5] 7.4% | [6] 26.1%

CC1=C(C)C(=O)OC1
inactive: [1] -3.55% | [2] -12.3% | [3] -0.9% | [4] 6% | [5] 9.85% | [6] -24.5%

O=C(O)c1c2c(cc3c(=O)c4ccccc4[nH]c13)CCCC2
inactive: [1] -5.65% | [2] -16.4% | [3] 18.7% | [4] 7.25% | [5] -15.7% | [6] 5.2%

CCCCCCCCCCCCCCCCOc1ccc(S(=O)(=O)NC(C)(C)C)cc1[N+](=O)[O-]
inactive: [1] 8.7% | [2] -17.4% | [3] 7.85% | [4] -1.6% | [5] 20.6% | [6] 18.9%

COc1ccc(CCc2ccc(OC)c(OCc3ccccc3)c2)cc1COc1ccccc1
inactive: [1] 41.9% | [2] 0.45% | [3] 22.1% | [4] 3.85% | [5] -1.8% | [6] 5.95%
